Data reported in ChEMBL document CHEMBL1157539, “Thousands of chemical starting points for antimalarial lead identification” (Nature, 2010).

What follows are molecules tested on Plasmodium falciparum (assay: GSK_TCMDC: Inhibition of Plasmodium falciparum Dd2 in whole red blood cells, using parasite LDH activity as an index of growth. Test compounds present at 2uM).
Format: functional

SMILES | Inhibition [%]
Cc1cc(-c2ccc3occ(CCN)c3c2)cnc1N | 56
COC(=O)c1cccc(CNCc2ccc(-c3ccc(-c4nc5cc(F)ccc5[nH]4)s3)cc2)c1.O=C(O)C(F)(F)F | 82
COc1cc(Cc2cnc(N)nc2N)cc(OCCNC(=O)OCc2ccccc2)c1OC | 0
Cc1ccc(OC2CCN(CCCCC3(C)C(=O)Nc4ccccc43)CC2)cc1.Cl (centres undefined) | 2
CCOC(=O)c1ccc(NC(=O)Nc2ccc(-c3ccc(-c4nc5ccccc5[nH]4)cc3)cc2)cc1 | 100
Cc1nc(-c2nc(N3CCC(C(N)=O)CC3)ncc2-c2ccsc2)sc1C | 33
CCOC(=O)c1ccc(N2CCN(CCCNC(=O)/C(=C/C=C/c3cc4cc(Cl)c(Cl)cc4[nH]3)OC)CC2)cc1 | 72
O=C(Nc1cccc(-c2ccc(-c3nc4ccccc4[nH]3)cc2)c1)Nc1ccc(F)c(F)c1F | 38
COc1ccc(NC(=O)CCNc2cc(C)nc(NCc3cccc(C)c3)n2)cc1.O=C(O)C(F)(F)F | 25
COc1ccc(N2CCN(CCCCNC(=O)c3ccc(NC(=O)c4ccc(Cl)c(Cl)c4)cc3)CC2)c(OC)c1 | 98
CC(Oc1ccc(Cl)cc1)C(=O)N(C)C1CCN(CCCCCNC(=O)/C=C/c2ccc(Cl)c(Cl)c2)CC1 (centres undefined) | 10
Cc1cc(F)ccc1[C@H]1CNCCN1C(=O)N(C)C(C)(C)c1cc(C(F)(F)F)cc(C(F)(F)F)c1.Cl | 100
O=C(/C=C/c1ccc(Cl)c(Cl)c1)NCCCCCN1CCC(c2c[nH]c3ccc(O)cc23)CC1 | 0
O=S(=O)(Nc1ccc(CCN2CCC(N3CCCCC3)CC2)cc1)c1cccc2cccnc12 | 45
O=C(NOCCOc1ccccc1)c1ccccc1 | 0
Cc1ccc(NC(=O)c2ccc(CN3CCCN(CC4CCCCC4)CC3)cc2)cc1.O=C(O)C(F)(F)F | 42
O=C(/C=C/c1ccc(Cl)c(Cl)c1)NCCCCCN1CCC(c2cn[nH]c2-c2ccccc2)CC1 | 0
N#CCOc1c(C2CCN(CCCCNC(=O)c3ccc(-c4ccc(C(F)(F)F)cc4)cc3)CC2)ccc2c1CCCC2 | 48
CC(C)C[C@H](NC(=O)c1ccc(OCCN2CCOCC2)cc1)C(=O)N[C@H](/C=N/N1CC(=O)NC1=O)CCc1ccccc1 | 67
Cc1cc(Nc2cccc(Cl)c2)nc2ccc(NC(=O)c3ccc(=O)[nH]c3)cc12 | 23
Cl.Cn1ccnc1S(=O)(=O)CCNCc1ccc(-c2ccc3ncnc(Nc4ccc(OCc5cccc(F)c5)c(Cl)c4)c3c2)o1 | 94
COc1ccccc1N1CCN(CCCCNC(=O)c2ccc(NC(=O)c3cc4ccccc4o3)cc2)CC1 | 2
CCc1cn2c3c(cc(C(=O)N[C@@H](Cc4ccccc4)[C@H](O)CN[C@@H](C)CC)cc13)N(C)S(=O)(=O)CC2.O=CO | 98
CCCCCNC(=N)c1ccc(OCCCCCOc2ccc(C(=N)NCCCCC)cc2)cc1.Cl | 98
